Compounds with a hit are over-represented: about 19% of the library has one in this group of screens.
Chronic BCR inh = blocks chronic active B-cell receptor signaling; Potency, µM (doses to about 46.1 µM), inactives show at the top dose activity change, negative = inhibition, usual class: inhibitors; AID 493014; 340,000 compounds, 0.05% hits; ABC-DLBCL IkBa-CBG/CBR reporter, luminescence ratio, 4 h; active = well fitted inhibition curve with a large enough effect in the signal ratio, with a control signal flat, not every such curve was filed as active; inconclusive = small, poorly fitted or top-dose-only effect, or effect the other way, or a change in a side signal; the % refers to the signal ratio;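 note: potency is the fitted concentration of half-maximal effect; plate controls were basal doxycycline-induced cells for no effect and cells given 10 µM MG132 for full effect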
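TMD8 human ABC-DLBCL cells with doxycycline-inducible IκBα–green luciferase fusion and unfused red luciferase, in 0.5% FBS medium; compounds up to 46 uM, 4 h at 37C. Green/red luminescence ratio, filter-overlap corrected, fitted to concentration-response curves.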
TDP1 cell noCPT = qHTS for Inhibitors of human tyrosyl-DNA phosphodiesterase 1 (TDP1): qHTS in cells in absence of CPT | DT40 Tdp1-/- hTDP1 cells, no CPT, ATP luminescence, 48 h | Potency, µM (titrated, usually from 46.2 µM), without a hit: at the highest dose activity change, negative = growth inhibition, actives largely listed as inhibitors | 420,000 compounds, 15% hits; note: potency is the fitted concentration of half-maximal effect; % is set by controls: 0 for no effect and ±100 for the full control effect; nearly all actives have a fitted effect of over 55% in size
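Growth of hTDP1-complemented DT40 Tdp1-knockout cells is measured by ATP luminescence after at least 48 hr compound exposure at 37 °C, with DMSO substituting for the 20 nM CPT used in the parallel screen.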
SW480 rerep = induces DNA re-replication in SW480 colon adenocarcinoma cells; SW480 DNA re-replication, Hoechst DNA content imaging, 48 h; Potency, µM (highest dose often 46.1 µM), for inactives: at the highest dose re-replication activation, usual class: activators; 340,000 compounds, 1.8% hits; note: potency is the fitted concentration of half-maximal effect; % of control where 0% means no effect; nearly all actives have a fitted effect of over 55% in size
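250 cells/well; 23 nL cpd via pin tool; 48 hr, 37 C, 5% CO2; Hoechst 40 min; imager read of total nuclear intensity, ex 405/em 500-530 nm.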
MCF10A rerep = inducers of DNA re-replication in MCF 10A breast cells; MCF 10A DNA re-replication, Hoechst nuclear intensity, 48 h; Potency, µM (doses to about 46.1 µM), inactives show at the highest dose activity, positive = re-replication, hits mostly activators; 350,000 compounds, 2.9% hits; AID 624296; note: potency is the fitted concentration of half-maximal effect; % of control where 0% means no effect; nearly all actives have a fitted effect of over 50% in size
IL1B secr inh = inhibitors of inflammasome signaling (IL-1 beta secretion). 360,000 compounds, 4.7% hits. AID 743279. THP-1 LPS/ATP IL-1B secretion, AlphaLISA, 16 h; stronger effect = lower value. activity change, % at 57.5 µM; in the data active = activity change below about -50%; inconclusive = mostly about -30% to -49%; note: % is set by controls: 0 for no effect and ±100 for the full control effect
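THP-1 cells pretreated 1 hr with compounds (up to 57.5 uM final), then stimulated with LPS (250 ng/mL final) plus ATP (1.25 mM final); secreted IL-1B measured by AlphaLISA after 16 hr, decreased signal indicating inhibition.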
TDP1 cell CPT = DT40-hTDP1 cell growth loss with CPT | chicken DT40 Tdp1-/-;hTDP1 cells + 20 nM CPT, ATP luminescence, 48 h | Potency, µM (series often up to 46.2 µM), for the others: at the top dose activity change, negative = growth inhibition, most hits filed as inhibitors | 420,000 compounds, 12% hits | AID 686979; note: potency is the fitted concentration of half-maximal effect; % is set by controls: 0 for no effect and ±100 for the full control effect; nearly all actives have a fitted effect of over 55% in size
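Chicken DT40 Tdp1-/- cells stably complemented with human TDP1 were seeded at 400 cells/well in medium containing 20 nM camptothecin, exposed to pin-transferred compounds, and grown at 37 °C for at least 48 hr. Viability was read as ATP luminescence.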
Numbers without * were called inactive; ? = inconclusive; . = no result shown; [ ] = remark or other dose. Unless noted, calls come from the whole dose curve; as a rule, active = well fitted curve in the direction sought with a large enough effect; inconclusive = small, poorly fitted or top-dose-only effect, or another doubt; inactive = no such curve, though single readings can be large; an effect the other way counts as inactive or inconclusive.

SMILES	Chronic BCR inh	TDP1 cell noCPT	SW480 rerep	MCF10A rerep	IL1B secr inh	TDP1 cell CPT
Cc1ccc(C(=O)N(c2ccc(C)cc2)S(=O)(=O)c2ccc(Cl)cc2)cc1	.	23µM*	.	.	.	?
COc1cc(CN2C[C@@H](CO)O[C@@H](n3cnc4c(N(C)C)ncnc43)C2)cc(OC)c1OC	.	-1%	.	.	0	-17%
O=C(Nc1ccc(-c2csc(Nc3ccccc3)n2)cc1)c1cc([N+](=O)[O-])cc(C(F)(F)F)c1	7%	18µM*	14%	29%	88	?
COCCNc1cc(-c2ccccc2C)ncn1	.	31%	.	.	.	8%
Cn1c2ccccc2c(=O)c2c(=O)n(Cc3ccco3)c(-c3ccc(F)cc3)nc21	3%	?	?	-15%	-7	-19%
CCN(CCS(=O)(=O)c1ccc(Br)cc1)Cc1nc2ccccc2c(=O)[nH]1	?	?	-12%	34%	-52*	-17%
Cc1[nH]c2ccc(C(=O)OC(C)C(=O)N(C)C3CCCCC3)cc2c1C (centres undefined)	1%	?	17%	20%	-81*	?
N#C/C(=C/c1ccc(-c2ccccc2[N+](=O)[O-])o1)C(N)=O	1%	4%	6%	6%	-9	0%
CC(=O)N1CC=CC1(C)C(=O)NCc1cc(F)cc(C(F)(F)F)c1 (centres undefined)	-1%	-4%	6%	-19%	16	3%
COc1ccc(CC(N)c2csc(Nc3ccc(C(=O)c4ccccc4)cc3)n2)cc1 (centres undefined)	.	9.2µM*	.	.	-70*	12µM*
CCN1C(=O)[C@@H]2[C@@H](c3ccc(SC4CCCCC4)cc3)N3CCCC[C@@]3(C(=O)OC)[C@@H]2C1=O	-1%	?	6%	?	-2	?
COc1ccccc1-[n+]1c(C)cc(/C=C2\Sc3ccccc3N2C)cc1C	?	0.021µM*	23µM*	?	-63*	0.065µM*
N#CC1=C(N)Oc2c(ccc3ccccc23)C1c1ccsc1 (centres undefined)	-5%	0.58µM*	?	?	13	0.82µM*
COC(=O)Cn1nc(C)c2c(C)n(-c3ccccc3)nc2c1=O	.	-1%	.	.	.	-1%
CCCCN(Cc1ccc(Cl)c(Cl)c1)c1ccc(Br)cn1	.	?	.	.	.	-3%
CCOc1cc(C(=O)OCc2cc(=O)n3nc(C4CC4)sc3n2)cc(OCC)c1OCC	.	21µM*	.	.	.	?
Fc1ccc(C(c2nnnn2C2CCCCC2)N2CCCC2)cc1 (centres undefined)	?	-25%	-7%	2%	8	-1%
CC(C)=CCC1C(=O)N(c2ccccc2)N(c2ccccc2)C1=O	.	3.8µM*	?	30µM*	.	3.8µM*
CS(=O)(=O)c1sc(C#N)c2c1C(=O)CC(c1ccccc1)C2 (centres undefined)	?	0.52µM*	23%	?	-113*	0.52µM*
CC1CCN(c2ccc3c(c2)S(=O)(=O)c2cccc(C(=O)NC4CCCCC4)c2C3=O)CC1	?	16µM*	?	?	19	16µM*
CC[C@](C)(O)c1cc2ccccc2c(=O)o1	?	-12%	-1%	-2%	0	-11%
Cc1ccc(Cl)cc1N1CCN(CCNC(=O)Nc2ccc(Cl)cc2)CC1	.	?	.	.	.	12µM*
O=C1CC(c2ccc(F)cc2)Cc2nc(N3CCN(c4ccccc4)CC3)ncc21 (centres undefined)	-1%	?	-3%	?	-2	?
O=C(Nc1cccc(Cl)c1)C1CCN(S(=O)(=O)Cc2ccccc2)CC1	.	?	.	.	.	-7%
COc1ccc(N2CCN(C(=O)C(=O)c3cn(CC(=O)N4CCCC4)c4ccccc34)CC2)cc1	.	?	.	.	26	21µM*
SMILES	Chronic BCR inh	TDP1 cell noCPT	SW480 rerep	MCF10A rerep	IL1B secr inh	TDP1 cell CPT
O=C(Nc1cccc(-c2nc3ccccc3o2)c1)c1cc([N+](=O)[O-])ccc1N1CCOCC1	.	8.2µM*	.	.	.	?
COc1ccc2c(c1)c1ccc3c(c1n2C)C(=O)C=CC3=O	0%	0.52µM*	-5%	?	-6	0.73µM*
CC(C)Oc1ccc(C(=O)N(Cc2ccco2)c2ccccn2)cc1	.	?	.	.	.	-26%
COc1ccccc1NC(=O)C1=C(C)Nc2c(C(=O)Nc3ccc(F)cc3)cnn2C1c1ccc(Cl)cc1 (centres undefined)	.	?	.	.	.	13µM*
CCn1ccc2cc(S(=O)(=O)N3CCC(C(=O)NCC(C)c4ccccc4)CC3)ccc21 (centres undefined)	.	?	.	.	.	23µM*
O=C(c1ccc(-c2cccc(Cl)c2)o1)N1CCN(c2ccc([N+](=O)[O-])cc2)CC1	?	21µM*	-5%	5%	18	?
C[n+]1c2n(c3ccccc31)N=C(c1ccc(-c3ccccc3)cc1)CS2	?	0.52µM*	1%	33%	?	0.58µM*
Cc1ccc(CNC(=O)CSCc2ccccc2C)cc1	?	-28%	.	.	.	?
Cc1cc(C)c(S(=O)(=O)Nc2ccc3c(c2)CCC3)c(C)c1	?	18µM*	?	?	?	?
COc1ccc(-c2csc(NC(=S)NC(=O)/C=C/c3ccco3)n2)cc1OC	?	4.6µM*	9.2µM*	6.5µM*	-13	4.6µM*
O=C(NCc1ccco1)c1ccc2sc([C@H]3C[C@H](O)[C@@H](CO)O3)nc2c1	.	-7%	.	.	2	?
O=[N+]([O-])c1ccc2c(c1)N([O-])C1(CCCCC1)[N+]2=O	1%	?	?	?	.	26µM*
